# Data as given in PubChem BioAssay AID651582 (Sanford-Burnham Center for Chemical Genomics, 2012).
# Where “and” joins values, the source holds several entries; their conditions need not be identical. Identical values can stand only once. The campaign covered roughly 230,000 compounds. About 1,500 (0.65%) were called active. This is one part of a sample in which actives are shown more often than they occur.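 Rule for the calls: active = pattern-corrected inhibition of lipid staining of at least 50% with the nuclear-stain viability signal not falling by more than 50%; inactive = the rest, inconclusive results apart.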
# Experiment: inhibitors of triacylglycerol accumulation, primary screen, cell-based, uHTS, fluorescence, H9c2 (AID 651582);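 for inhibition: 0% = DMSO wells and 100% = triacsin C control wells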
# Settings: H9c2 cells, Nile Red lipid (TAG) fluorescence, at 12.5 µM, cells loaded with 200 µM oleic acid; DAPI nuclei signal change (viability), lower = more cytotoxic: measured here: DAPI nuclei count viability; inhibition: stronger effect = higher value
Compound,"DAPI nuclei signal change (viability), lower = more cytotoxic",inhibition
O=C1CC2(CCN(C(=O)COc3ccc(F)cc3)CC2)Oc2ccccc21,-14.6%,21.4% (inactive)
COc1ccc2c(c1)O/C(=C\c1ccccc1O)C2=O,4.81%,-5.85% (inactive)
Cc1nn(C)cc1/C=N/NC(=O)c1sc2ccccc2c1Cl,6.2%,-14.7% (inactive)
N#Cc1ccc(Oc2ccc(C(F)(F)F)cc2NC(=O)c2ccc(F)cc2)cc1,4.06%,-7.23% (inactive)
Cc1onc(-c2c(F)cccc2Cl)c1C(=O)OCC(=O)N1C(C)CCCC1C (stereo not given),-2.4%,8.89% (inactive)
COc1ccc(-c2sc3ccc(OC)cc3c2C#Cc2ccccn2)cc1,5.72%,13.1% (inactive)
COc1ccc(N2CCN(Cc3cc(=O)oc4ccc5ccccc5c34)CC2)cc1,4.7%,7.86% (inactive)
COc1ccc(-c2cc(NC=O)c3ncc(-c4cc(OC)c(OC)c(OC)c4)n3c2)c(OC)c1,-24.8%,52.6% (active)
CC(C)CC1C(=O)N(Cc2cn(CC3CCCCC3)nn2)CCS(=O)(=O)N1Cc1ccc(-c2ccc(Cl)cc2)cc1 (stereo not given),-4.47%,46.5% (inactive)
NC(=O)c1ccccc1N(Cc1ccccc1)S(=O)(=O)c1ccccc1,-8.47%,2.63% (inactive)
O=C(O)c1ccc([N+](=O)[O-])cc1Sc1ccsc1,-1.85%,-10.5% (inactive)
c1ccc(Cn2nnc3c(NCC4CC4)ncnc32)cc1,-8.3%,23.9% (inactive)
COc1ccc(-c2ccc(CN3C(CC(C)C)C(=O)N(Cc4cn(CC5CCCCC5)nn4)CCS3(=O)=O)cc2)cc1 (stereo not given),-3.84%,14.3% (inactive)
CN(O)C(=S)c1ccccc1,-65.1%,90.7% (inactive)
O=C(COC(=O)c1ccc(F)cc1)NCC1COc2ccccc2O1 (stereo not given),-0.149%,4.29% (inactive)
CC1(C(=O)NCc2ccco2)Cc2c(-c3ccc4c(c3)OCO4)ccnc2O1 (stereo not given),-35.6%,52.2% (active)
CC1CCN(C(=S)c2cccc([N+](=O)[O-])c2)CC1,4.33%,-2.26% (inactive)
COc1ccccc1-c1nn(Cc2ccccc2)cc1C(=O)N1CCN(c2ncccn2)CC1,-19.5%,12.4% (inactive)
Cc1ccccc1Nc1nnc(C)c(=O)[nH]1,1.64%,-16.3% (inactive)
O=c1cc(N2CCN(Cc3ccccc3)CC2)c(-c2ccccc2)n[nH]1,-7.21%,20.7% (inactive)
Cc1ccc(C)c(S(=O)(=O)N(C)c2ccc(OC(=O)C3CCN(C(=O)c4ccc(F)cc4)CC3)cc2)c1,0.336%,-28% (inactive)
COc1ccc(Cc2nnc(N/N=C/c3ccccc3O)[nH]c2=O)cc1OC,-27%,50.4% (active)
O=C1Nc2ccc(Br)cc2/C1=N/N=C/C1=C(N2CCOCC2)C(=C\c2ccccc2)/CC1,-30.7%,142% (active)
CC(=O)CC(CC(=O)NC1CCCCC1)c1ccccc1 (stereo not given),1.1%,2.67% (inactive)
C/C(=N\Nc1ccc(Cl)nn1)c1ccccc1O,-30.3%,59.1% (active)
COc1ccc(-c2cc(C(F)(F)F)nc(S(C)(=O)=O)n2)cc1OC,-22.6%,52.7% (active)
CCCCc1ccc(NS(=O)(=O)c2cccc(C(=O)N3CCCN(C)CC3)c2)cc1,4.43%,-11.5% (inactive)

Compound,"DAPI nuclei signal change (viability), lower = more cytotoxic",inhibition
Oc1cccc2cc(-c3ccncc3)cnc12,-33.8%,56.3% (active)
Cc1ccc(/C=N/NC(=S)NC2CCCCC2)o1,-2.44%,15.8% (inactive)
NNC(=O)c1nnn(-c2nonc2N)c1CN1CCCC1,-4.78%,-6.85% (inactive)
O=C(Nc1nc2ccc([N+](=O)[O-])cc2s1)c1ccncc1,12.5%,-10.5% (inactive)
Cc1ccsc1/C=N/Nc1ccc(Cl)nn1,-14%,5.97% (inactive)
Cc1nnc(N/N=C/c2ccccn2)[nH]c1=O,-33.8%,53.3% (active)
Cc1nc2c(OCC(=O)C(C)(C)C)cccn2c1N(C)Cc1cccs1,21.8%,-5.32% (inactive)
Cc1ccc(S(=O)(=O)N2CCN(C(=O)c3cc(S(=O)(=O)N4CCOCC4)ccc3F)CC2)cc1,-10.8%,2.68% (inactive)
O=C(C[C@H]1C[C@H](C(=O)N2CCOCC2)[C@@]2(CCC3CCCC3)c3[nH]c4ccc(Cl)cc4c3CCN2C1=O)NCc1ccco1,8.62%,28.1% (inactive)
CCN(CC)S(=O)(=O)c1ccc(N2CCOCC2)c(NC(=O)c2ccc(=O)n(C)n2)c1,-1.89%,5.11% (inactive)
C(=N/Nc1cc(N2CCOCC2)nc(N2CCOCC2)n1)/c1ccccc1,-80.2%,126% (inactive)
CCc1ccc(OCC(O)CN2CCN(CCO)CC2)cc1 (stereo not given),4.43%,-3.68% (inactive)
O=C(CSc1nc2ccc(Nc3nc(N4CCOCC4)nc(N4CCOCC4)n3)cc2s1)NCc1ccco1,-0.911%,54.6% (active)
O=C(CN1C(=O)NC2(CCOc3ccccc32)C1=O)Nc1cccc([N+](=O)[O-])c1 (stereo not given),-0.437%,29.8% (inactive)
COc1ccc2sc(-c3ccc(N(C)C)cc3)c(C#CCO)c2c1,426%,66.7% (active)
CN(C)CCNC(=O)c1cccc(-c2cnc3c(NC=O)cc(-c4cccc(C(F)(F)F)c4)cn23)c1,-5.39%,55.2% (active)
Clc1ccc(N/N=C/c2cccs2)nn1,3.1%,-6.69% (inactive)
COc1ccc(C(=O)N2CCCCC2c2cc(C(=O)Nc3ccc(F)c(Cl)c3)no2)cc1 (stereo not given),-1.17%,2.9% (inactive)
CC(=O)c1sc(NC(=O)c2ccc(C)cc2)nc1C,-3.26%,-5.37% (inactive)
COC(C[C@@H](O)C[C@H](O)[C@H](C)OCc1ccccc1)OC,5.91%,-1.79% (inactive)
O=C(Cn1cnc2c(OCc3ccccc3)ncnc21)NCCCn1ccnc1,9.45%,-7.19% (inactive)
COc1ccc(/C=C2/CCCc3ccccc3C2=O)cc1,-45.7%,59.8% (active)
COc1ccccc1NC1=NC2(CCCC2)N=C(N)N1,-8.79%,8.65% (inactive)
C=CCNC(=S)N/N=C/c1ccc(OCc2ccccc2)cc1,1.44%,9.8% (inactive)
Cc1nc2ccccn2c(=O)c1NC(=O)c1ccc(Br)o1,4.97%,4.01% (inactive)
COc1ccc(OC)c(/C=C/C(=O)c2ccc3c(c2)OCO3)c1,4.46%,9.85% (inactive)
Cc1cc(N2CCN(c3ccccc3)CC2)nc(N2CCOCC2)n1,-3.71%,14.3% (inactive)

Compound,"DAPI nuclei signal change (viability), lower = more cytotoxic",inhibition
COc1cc(C#Cc2ccc3cc(CCCO)oc(=O)c3c2)cc(OC)c1,-19.9%,46.6% (inactive)
O=C(Nc1ccc2oc(-c3ccc4ccccc4c3)nc2c1)c1cccs1,21.1%,33% (inactive)
CCCCN(C=O)c1c(CC)nc2c(OCc3ccccc3C(=O)OC)cccn12,-7.9%,4.1% (inactive)
O=C1/C(=C/c2cccs2)CCc2ccccc21,3.51%,-10.1% (inactive)
CCOC(=O)C1CCCN(C(=O)c2ccc(C)c(S(=O)(=O)N3CCCCC3)c2)C1 (stereo not given),0.656%,-11.3% (inactive)
CCCOC(=O)c1[nH]c2c(c1C)C(=O)CC(c1cccs1)C2 (stereo not given),-13.9%,64.7% (active)
CC(=O)c1cccc(-c2ccc(CN3C(CC(C)C)C(=O)N(Cc4cn(CC5CCCCC5)nn4)CCS3(=O)=O)cc2)c1 (stereo not given),-20.7%,52.2% (active)
COc1ccc(-c2cc(NC=O)c3ncc(-c4cccc(C(=O)N(C)C)c4)n3c2)c(OC)c1,-42.3%,46% (inactive)
Cc1cc(NC(=O)CSc2ncc(C(F)(F)F)cc2Cl)no1,-5.5%,0.466% (inactive)
COc1cc(Cn2c3ccc(NC(=O)CC(C)c4ccccc4)cc3c(=O)n2C)ccc1F (stereo not given),6.84%,4.12% (inactive)
Brc1ccc(CN2CC[C@H]3C=CCc4cccc(c43)C2)cc1,12.5%,-54.7% (inactive)
COc1ccc(NC(=O)CNc2cc(S(=O)(=O)N3CCOCC3)ccc2N2CCOCC2)c(OC)c1,15.7%,-15.8% (inactive)
OCc1ccc(OCCCOc2cccc3cccnc23)cc1,12.3%,-32.6% (inactive)
O=c1c(Cl)c(NC2CC2)cnn1-c1ccccc1,-5.81%,-2.29% (inactive)
O=C(Nc1ccc(-c2csc(Nc3cccc(C(F)(F)F)c3)n2)cc1)c1cccc(C(F)(F)F)c1,-19.5%,51.9% (active)
COc1cc(Cl)c(C)cc1NC(=O)CSc1nnc(CN2CCCC2)o1,4.62%,1.12% (inactive)
CC[C@]12c3[nH]c4ccc(OC)cc4c3CCN1C(=O)C(CC(=O)NCc1ccco1)C[C@@H]2C(=O)N1CCN(C(=O)C2CC2)CC1 (stereo not given in full),-9.73%,7.93% (inactive)
CCN1C(=O)/C(=C\N2CCOCC2)SC1=S,1.56%,1.92% (inactive)
CC(=O)Nc1ccc(-c2ccnc3c2CC(C(=O)NC(C)C)O3)cc1 (stereo not given),-1.71%,-1.68% (inactive)
CCN1C(=O)/C(=C2/Sc3ccccc3N2CCCS(=O)(=O)O)SC1=S,12.7% and -2.03%,-9.06% (inactive) and 5.16% (inactive)
CNc1cncc(-c2ccc(NS(C)(=O)=O)cc2)n1,-24.4%,24.8% (inactive)
CCCn1nnc2sc3c(c2c1=O)CCC(C)C3 (stereo not given),3.37%,0.861% (inactive)
CN(CC(=O)Nc1c(Cl)cccc1Cl)C(=O)CC1OC(=O)c2ccccc21 (stereo not given),-7%,2.91% (inactive)
Cc1c(NS(=O)(=O)c2cccc(C(=O)Nc3ccc(SC(F)F)cc3)c2)c(=O)n(-c2ccccc2)n1C,-2.02%,-3.28% (inactive)
O=C(CCN1CCN(C/C=C/c2ccccc2)CC1)Nc1cccc(F)c1,11.8%,13.2% (inactive)
CCN(CC(=O)Nc1ccc(NC(C)=O)cc1)C(=O)CSC(=S)N1CCCC1,-7.39%,-13.5% (inactive)
